Screens from PubChem BioAssay.
Only a selection was taken, and hits are over-represented in it overall.
N370S GC mod: inhibits or activates N370S mutant glucocerebrosidase; P04062; N370S GC spleen homogenate, 4MU-glucoside fluorescence; Potency, µM (highest dose often 59.4 µM), for the others: at the top dose activity change, negative = inhibition, most hits filed as inhibitors; actives 0.092% (n = 330,000); AID 2101;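 also: potency is read from the fitted curve at half-maximal effect; 0% = full enzyme activity and -100% = no enzyme basal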
ClpP mod: qHTS Assay for Activators of ClpP | purified B. subtilis ClpP, FRET peptide cleavage, 20 min | Potency, µM (titrated, usually from 57.5 µM), for the others: at the highest dose activity change, negative = active | actives 1.9% (n = 340,000); active = well fitted falling curve with a large enough effect; inconclusive = small, poorly fitted or top-dose-only effect; inactive = no such curve, though single readings can be large or run the other way; also: potency is read from the fitted curve at half-maximal effect; the source files actives as falling curves though it sought activators and does not explain the sign; nearly all actives have a fitted effect of over 65% in size
Target sequence (P80244 whole entry, looked up): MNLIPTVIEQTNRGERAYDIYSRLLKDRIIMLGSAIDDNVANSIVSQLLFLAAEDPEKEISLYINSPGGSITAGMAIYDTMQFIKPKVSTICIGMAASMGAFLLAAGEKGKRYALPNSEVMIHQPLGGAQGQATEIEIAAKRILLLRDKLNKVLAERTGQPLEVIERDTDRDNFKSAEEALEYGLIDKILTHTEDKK
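ClpP 10 microg/mL final, pH 8 Tris/KCl buffer with BSA, glycerol, Tween-20; compound pinned in; FRET-FV substrate; RT 20 min; Ex320/Em430; ΔFRET vs ADEP 5.8 microM, DMSO, no enzyme.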
Apoferritin bind: binds horse apoferritin like a general anesthetic. actives 0.074% (n = 350,000). apoferritin/1-aminoanthracene competitive binding, fluorescence. P02791. Potency, µM (highest dose often 77.5 µM), inactives show top-dose activity change, negative = displacement, most hits filed as inhibitors. AID 485281; also: potency is read from the fitted curve at half-maximal effect; % is scaled to controls: 0 for no effect and ±100 for the full control effect; nearly all actives have a fitted effect of over 20% in size
Target sequence (P02791 2-175 limits assumed): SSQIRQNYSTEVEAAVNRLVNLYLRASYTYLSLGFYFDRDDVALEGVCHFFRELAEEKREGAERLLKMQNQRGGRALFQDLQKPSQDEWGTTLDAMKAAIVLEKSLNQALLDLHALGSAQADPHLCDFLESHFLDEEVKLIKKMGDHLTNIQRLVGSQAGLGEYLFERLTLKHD
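10 uM apoferritin + 50% sat. 1-AMA, PBS; cpd 10 min RT; Ex380/Em535 endpoint; normalized to free probe vs complex; 4-param Hill fit; propofol titration as pos. ctrl.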
CBFb-RUNX1 inh: inhibitors of human CBF-beta and RUNX1 interaction; Q01196+Q13951; AlphaScreen CBFb-His/RUNX1-biotin binding, biochemical; Potency, µM (series often up to 59.8 µM), for inactives: top-dose activity, negative = inhibition, actives largely listed as inhibitors; 230,000 tested, under 10 active; also: % of control where 0% means no effect
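Bead-based AlphaScreen assay; binding partners His-tagged CBF-beta and biotinylated RUNX1 at 30 nM each. Compound exposure 15 min after a 20-min protein preincubation; bead step 90 min; all steps at room temperature.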
Integrin act MD: activates integrin-mediated alleviation for muscular dystrophy. alpha7betagal myoblasts, beta-gal FDG fluorescence, 48 h. actives 0.064% (n = 350,000). Potency, µM (top dose mostly 38.3 µM), without a hit: at the highest dose activation, hits mostly activators. AID 624291;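 also: potency is read from the fitted curve at half-maximal effect; 100% = response of the positive control SU9516; nearly all actives have a fitted effect of over 60% in size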
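alpha7betagal+/- myoblasts (passage 13, 250/well) treated 48 h at 37C with compounds at 1:260 dilution of DMSO stock. Lysed, then beta-galactosidase activity read as FDG fluorescence (ex 480/em 540) after 30 min, with pre-read for autofluorescence.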
Glioma ERSR ind: induces the endoplasmic reticulum stress response in human glioma cells; Potency, µM, for inactives: at the top dose activation, usual class: activators; U87-MG GRP78 promoter luciferase reporter, 16 h; AID 602332; actives 0.02% (n = 420,000); also: potency is read from the fitted curve at half-maximal effect; series mostly up to about 76 µM; % of control where 0% means no effect; nearly all actives have a fitted effect of over 35% in size
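Stably transfected U87-MG human glioma cells carrying a GRP78-based luminescent sensor were seeded at 1000 cells/well, pin-dosed with compounds and incubated 16 h. Luciferase reagent was then added, and end-point luminescence was read after 10 min at room temperature.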
* marks the source's active call; other numbers are inactive results. Unless noted, calls follow the shape of the dose curve; as a rule, active = well fitted curve in the direction sought with a large enough effect; inconclusive = small, poorly fitted or top-dose-only effect, or another doubt; inactive = no such curve, though single readings can be large; an effect the other way counts as inactive or inconclusive.

Cc1cccc(C=Nc2ccc3c4c(cccc24)CC3)c1O was read as N370S GC mod -11%, ClpP mod 16µM*, Apoferritin bind -3%, CBFb-RUNX1 inh 2%, Integrin act MD 5% and Glioma ERSR ind -3%.
Screening COC(=O)c1c(NC(=O)CSc2nnc3ccccn23)sc2c1CCC2 returned N370S GC mod 10%, ClpP mod 28µM*, Apoferritin bind 8%, CBFb-RUNX1 inh 6%, Integrin act MD 3% and Glioma ERSR ind -4%.
O=c1c2nc(Br)n([C@@H]3O[C@@H]4CO[P@@](O)(=S)O[C@H]4[C@H]3O)c2nc2[nH]c(-c3ccccc3)cn12 was read as N370S GC mod -2%, Apoferritin bind 0%, CBFb-RUNX1 inh 7% and Glioma ERSR ind 1%.
CCCCN1C=C(C(=O)OC)C(c2ccccc2C(F)(F)F)C(C(=O)OC)=C1 was read as ClpP mod 32µM*, Apoferritin bind 21%, CBFb-RUNX1 inh 0%, Integrin act MD 0% and Glioma ERSR ind -6%.
`O=C(Nc1ccc(N2CCCC2)cc1)C(c1ccccc1)c1ccccc1` gave N370S GC mod -10%, ClpP mod -2%, Apoferritin bind inconclusive, CBFb-RUNX1 inh -22%, Integrin act MD -2% and Glioma ERSR ind -3%.
`COC(=O)c1[nH]c2ccc(C)cc2c1NC(=O)CN1CCN(C(=O)c2ccccc2)CC1` gave N370S GC mod -16%, ClpP mod 14µM*, Apoferritin bind -16%, CBFb-RUNX1 inh 6%, Integrin act MD 4% and Glioma ERSR ind -4%.
`CCN(CC)c1ccc(/C=N/NC(=S)NCc2ccc(OC)cc2)cc1` gave N370S GC mod 5%, Apoferritin bind inactive, CBFb-RUNX1 inh -19%, Integrin act MD 14% and Glioma ERSR ind -5%.
CC(C)(Oc1ccc(Cl)cc1)C(=O)NC1CCCCC1 was read as N370S GC mod 6%, ClpP mod 20µM*, Integrin act MD 29% and Glioma ERSR ind -5%.
`COc1cccc(-c2cc3nc(-c4ccccc4)cc(N4CCN(C(=O)c5ccoc5)CC4)n3n2)c1` gave ClpP mod 4%, Integrin act MD 20% and Glioma ERSR ind -5%.
`CN(c1ccc(C(=O)NCCSC(C)(C)C)cc1)S(C)(=O)=O` gave N370S GC mod 5%, ClpP mod 10µM*, Apoferritin bind -4%, CBFb-RUNX1 inh 8%, Integrin act MD 16% and Glioma ERSR ind -2%.
For COC(=O)c1[nH]c2cccc(OC)c2c1NC(=O)C(C)N1CCC(C)CC1 (stereo not drawn) the results were N370S GC mod -5%, ClpP mod 32µM*, Apoferritin bind -12%, CBFb-RUNX1 inh -2%, Integrin act MD 11% and Glioma ERSR ind -8%.
Screening O=C(Nc1nc2ccc(SC(F)F)cc2s1)c1ccc(NS(=O)(=O)c2ccc(F)c(F)c2)cc1 returned N370S GC mod -17%, ClpP mod 32µM*, Apoferritin bind -17%, CBFb-RUNX1 inh -2%, Integrin act MD -8% and Glioma ERSR ind -6%.
`O=C(Nc1ccc(-c2nc3ccccc3o2)cc1)c1ccc2c(c1)OCO2` gave N370S GC mod 0%, ClpP mod 32µM*, Apoferritin bind -6%, CBFb-RUNX1 inh 1%, Integrin act MD -30% and Glioma ERSR ind -4%.
`COc1ccccc1C1CN(CC(=O)N[C@H]2CCCCNC2=O)Cc2ccccc2O1` (stereo partly drawn) gave Glioma ERSR ind -3%.
For Cc1nonc1OC(C)CNc1ccc([N+](=O)[O-])cc1 (stereo not drawn) the results were N370S GC mod -12%, ClpP mod 2%, Apoferritin bind 32µM*, CBFb-RUNX1 inh -16%, Integrin act MD -8% and Glioma ERSR ind -2%.
COc1ccc(S(=O)(=O)N(C)CC(=O)NCCN2CCOCC2)cc1 was read as N370S GC mod -8%, Apoferritin bind -4%, Integrin act MD inconclusive and Glioma ERSR ind 0%.
